Source: the supplement of paper PMC10849652
The full data set covers some 7,900 targets. This sample favours those with a hit. About 0.6% of all pairs of compound and target were hits.

The targets below were run with CN1CCN(CCOc2cc(OC3CCOCC3)c3c(Nc4c(Cl)ccc5c4OCO5)ncnc3c2)CC1 [saracatinib] (assay: log2 fold change, soluble protein after heating vs DMSO (PISA); higher = thermal stabilisation; K562 cells, 10 uM, 30 min; active = over 0.2 and 3.5 SD of the protein, either way, in both replicates (recomputed)).
Procedure, shortened: (§1)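 K562 cells at 2×10^6 cells/mL were treated for 30 min with 10 μM compound, and aliquots were heated for 3 min over 48°C-58°C before pooling. Extraction used PBS with 0.5% NP-40 at 4°C, and soluble protein was the supernatant after 21,000xg for 90 min, measured by TMTpro 16plex LC-MS/MS with channel sums equalised. Thermal stability values, relative to control samples and from duplicates, are log2 fold changes.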

UniProt Q96A65, sequence (Q96A65 whole entry, looked up): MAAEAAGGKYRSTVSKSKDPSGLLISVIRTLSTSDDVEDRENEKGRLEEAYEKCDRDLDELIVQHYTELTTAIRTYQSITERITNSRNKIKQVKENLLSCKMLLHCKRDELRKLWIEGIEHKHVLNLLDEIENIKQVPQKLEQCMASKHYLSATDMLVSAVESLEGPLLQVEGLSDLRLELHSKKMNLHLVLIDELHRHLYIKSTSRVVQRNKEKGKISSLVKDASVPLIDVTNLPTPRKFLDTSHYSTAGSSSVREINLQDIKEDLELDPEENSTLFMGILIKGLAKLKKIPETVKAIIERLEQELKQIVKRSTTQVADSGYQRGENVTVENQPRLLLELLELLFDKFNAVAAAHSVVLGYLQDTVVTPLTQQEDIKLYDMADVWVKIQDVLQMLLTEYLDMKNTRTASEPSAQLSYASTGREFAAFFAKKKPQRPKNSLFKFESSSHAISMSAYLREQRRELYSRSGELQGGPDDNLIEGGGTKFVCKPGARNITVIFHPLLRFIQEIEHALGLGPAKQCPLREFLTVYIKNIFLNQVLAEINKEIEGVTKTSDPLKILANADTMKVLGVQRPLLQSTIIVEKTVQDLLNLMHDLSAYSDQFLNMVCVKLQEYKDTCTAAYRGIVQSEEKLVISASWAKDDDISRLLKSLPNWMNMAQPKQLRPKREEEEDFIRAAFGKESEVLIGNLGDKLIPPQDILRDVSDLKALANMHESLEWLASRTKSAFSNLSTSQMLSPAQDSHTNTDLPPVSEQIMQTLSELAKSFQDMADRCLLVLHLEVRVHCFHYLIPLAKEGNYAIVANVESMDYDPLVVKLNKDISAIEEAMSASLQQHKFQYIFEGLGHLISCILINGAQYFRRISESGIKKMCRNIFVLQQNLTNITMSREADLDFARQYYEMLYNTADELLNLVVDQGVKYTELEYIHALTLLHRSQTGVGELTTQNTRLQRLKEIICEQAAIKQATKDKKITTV
UniProt O60911, sequence (O60911 whole entry, looked up): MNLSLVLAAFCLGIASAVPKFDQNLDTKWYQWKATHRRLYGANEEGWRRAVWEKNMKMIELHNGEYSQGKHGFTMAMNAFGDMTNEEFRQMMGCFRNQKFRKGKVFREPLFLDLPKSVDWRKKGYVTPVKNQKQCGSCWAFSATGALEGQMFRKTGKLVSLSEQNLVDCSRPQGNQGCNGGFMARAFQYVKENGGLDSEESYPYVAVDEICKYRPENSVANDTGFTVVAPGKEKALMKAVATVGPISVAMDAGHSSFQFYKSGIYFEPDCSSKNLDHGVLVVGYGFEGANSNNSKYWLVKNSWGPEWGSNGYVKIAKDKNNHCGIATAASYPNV
UniProt Q14689, sequence (Q14689 whole entry, looked up): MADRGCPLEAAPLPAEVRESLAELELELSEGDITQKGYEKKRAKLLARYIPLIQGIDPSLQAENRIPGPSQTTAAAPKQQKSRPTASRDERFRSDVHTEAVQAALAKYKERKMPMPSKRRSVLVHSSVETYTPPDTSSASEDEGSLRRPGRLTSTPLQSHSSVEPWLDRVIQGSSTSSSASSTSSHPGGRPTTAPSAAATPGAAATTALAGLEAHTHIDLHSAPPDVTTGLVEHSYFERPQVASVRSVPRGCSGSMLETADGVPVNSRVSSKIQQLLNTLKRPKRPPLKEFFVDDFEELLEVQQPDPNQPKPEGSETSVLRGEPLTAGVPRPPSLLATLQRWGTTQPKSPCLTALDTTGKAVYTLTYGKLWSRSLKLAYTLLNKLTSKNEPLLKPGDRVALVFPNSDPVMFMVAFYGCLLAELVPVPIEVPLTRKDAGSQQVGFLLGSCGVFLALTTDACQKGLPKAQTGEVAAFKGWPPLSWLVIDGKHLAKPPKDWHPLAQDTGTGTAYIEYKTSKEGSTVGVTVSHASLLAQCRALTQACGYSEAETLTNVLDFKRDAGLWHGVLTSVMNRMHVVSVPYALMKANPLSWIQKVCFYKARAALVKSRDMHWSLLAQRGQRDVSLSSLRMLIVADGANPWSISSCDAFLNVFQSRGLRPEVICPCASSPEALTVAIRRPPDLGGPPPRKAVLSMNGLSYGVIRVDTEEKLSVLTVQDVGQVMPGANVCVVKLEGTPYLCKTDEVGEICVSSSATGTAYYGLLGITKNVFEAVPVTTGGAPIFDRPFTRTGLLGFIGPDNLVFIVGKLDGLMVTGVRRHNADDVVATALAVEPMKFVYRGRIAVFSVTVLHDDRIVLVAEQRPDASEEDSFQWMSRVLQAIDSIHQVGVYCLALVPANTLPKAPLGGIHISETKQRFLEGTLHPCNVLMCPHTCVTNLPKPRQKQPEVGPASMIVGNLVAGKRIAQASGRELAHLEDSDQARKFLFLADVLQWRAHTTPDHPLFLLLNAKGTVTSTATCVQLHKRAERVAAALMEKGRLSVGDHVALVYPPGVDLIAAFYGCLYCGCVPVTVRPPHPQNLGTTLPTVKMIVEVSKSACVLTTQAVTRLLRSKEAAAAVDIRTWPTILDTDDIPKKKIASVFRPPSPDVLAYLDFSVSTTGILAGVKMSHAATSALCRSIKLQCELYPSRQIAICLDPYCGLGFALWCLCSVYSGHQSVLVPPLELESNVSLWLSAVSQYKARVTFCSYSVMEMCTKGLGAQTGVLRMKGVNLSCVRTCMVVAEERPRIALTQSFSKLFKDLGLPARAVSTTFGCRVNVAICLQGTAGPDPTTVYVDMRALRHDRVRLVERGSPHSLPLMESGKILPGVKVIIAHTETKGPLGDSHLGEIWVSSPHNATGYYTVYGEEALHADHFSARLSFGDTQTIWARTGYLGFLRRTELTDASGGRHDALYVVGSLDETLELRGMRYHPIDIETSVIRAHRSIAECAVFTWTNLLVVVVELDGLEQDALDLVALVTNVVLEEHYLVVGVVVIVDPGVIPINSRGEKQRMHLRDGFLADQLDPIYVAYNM
UniProt Q15910, sequence (Q15910 whole entry, looked up): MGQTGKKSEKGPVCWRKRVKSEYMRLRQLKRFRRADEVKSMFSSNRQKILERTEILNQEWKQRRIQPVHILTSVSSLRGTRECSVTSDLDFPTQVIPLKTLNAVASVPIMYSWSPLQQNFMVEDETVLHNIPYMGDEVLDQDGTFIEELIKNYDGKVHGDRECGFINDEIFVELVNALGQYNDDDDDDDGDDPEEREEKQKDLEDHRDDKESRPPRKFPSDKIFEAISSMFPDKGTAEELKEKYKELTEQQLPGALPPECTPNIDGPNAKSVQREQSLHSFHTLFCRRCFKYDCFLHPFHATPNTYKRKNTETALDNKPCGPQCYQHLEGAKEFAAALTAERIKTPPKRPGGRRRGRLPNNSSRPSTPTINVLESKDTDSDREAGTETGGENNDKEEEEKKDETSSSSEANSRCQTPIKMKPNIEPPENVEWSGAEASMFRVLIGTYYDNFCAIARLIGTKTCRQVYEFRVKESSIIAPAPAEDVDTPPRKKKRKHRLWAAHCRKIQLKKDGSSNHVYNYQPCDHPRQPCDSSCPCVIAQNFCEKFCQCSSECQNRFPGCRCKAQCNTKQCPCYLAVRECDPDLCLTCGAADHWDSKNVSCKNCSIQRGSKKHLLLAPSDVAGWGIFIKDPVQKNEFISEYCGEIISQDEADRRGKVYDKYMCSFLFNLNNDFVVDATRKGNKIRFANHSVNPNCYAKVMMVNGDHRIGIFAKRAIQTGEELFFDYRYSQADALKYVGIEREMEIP
UniProt Q6P3W2, sequence (Q6P3W2 whole entry, looked up): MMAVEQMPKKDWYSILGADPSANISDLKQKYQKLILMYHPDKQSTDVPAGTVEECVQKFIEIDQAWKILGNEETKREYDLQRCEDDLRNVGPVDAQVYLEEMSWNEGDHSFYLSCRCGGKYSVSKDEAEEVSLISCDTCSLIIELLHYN
UniProt P25774, sequence (P25774 whole entry, looked up): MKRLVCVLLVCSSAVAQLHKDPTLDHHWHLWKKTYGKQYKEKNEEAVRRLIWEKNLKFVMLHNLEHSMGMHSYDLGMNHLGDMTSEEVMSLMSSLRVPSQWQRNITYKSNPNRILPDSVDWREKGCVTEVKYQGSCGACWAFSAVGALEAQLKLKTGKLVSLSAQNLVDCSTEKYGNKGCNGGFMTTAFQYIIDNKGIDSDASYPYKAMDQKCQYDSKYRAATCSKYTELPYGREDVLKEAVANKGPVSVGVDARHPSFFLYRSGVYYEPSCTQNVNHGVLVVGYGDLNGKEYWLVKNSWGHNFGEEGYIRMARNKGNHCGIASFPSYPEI
UniProt Q96PV7, sequence (Q96PV7 whole entry, looked up): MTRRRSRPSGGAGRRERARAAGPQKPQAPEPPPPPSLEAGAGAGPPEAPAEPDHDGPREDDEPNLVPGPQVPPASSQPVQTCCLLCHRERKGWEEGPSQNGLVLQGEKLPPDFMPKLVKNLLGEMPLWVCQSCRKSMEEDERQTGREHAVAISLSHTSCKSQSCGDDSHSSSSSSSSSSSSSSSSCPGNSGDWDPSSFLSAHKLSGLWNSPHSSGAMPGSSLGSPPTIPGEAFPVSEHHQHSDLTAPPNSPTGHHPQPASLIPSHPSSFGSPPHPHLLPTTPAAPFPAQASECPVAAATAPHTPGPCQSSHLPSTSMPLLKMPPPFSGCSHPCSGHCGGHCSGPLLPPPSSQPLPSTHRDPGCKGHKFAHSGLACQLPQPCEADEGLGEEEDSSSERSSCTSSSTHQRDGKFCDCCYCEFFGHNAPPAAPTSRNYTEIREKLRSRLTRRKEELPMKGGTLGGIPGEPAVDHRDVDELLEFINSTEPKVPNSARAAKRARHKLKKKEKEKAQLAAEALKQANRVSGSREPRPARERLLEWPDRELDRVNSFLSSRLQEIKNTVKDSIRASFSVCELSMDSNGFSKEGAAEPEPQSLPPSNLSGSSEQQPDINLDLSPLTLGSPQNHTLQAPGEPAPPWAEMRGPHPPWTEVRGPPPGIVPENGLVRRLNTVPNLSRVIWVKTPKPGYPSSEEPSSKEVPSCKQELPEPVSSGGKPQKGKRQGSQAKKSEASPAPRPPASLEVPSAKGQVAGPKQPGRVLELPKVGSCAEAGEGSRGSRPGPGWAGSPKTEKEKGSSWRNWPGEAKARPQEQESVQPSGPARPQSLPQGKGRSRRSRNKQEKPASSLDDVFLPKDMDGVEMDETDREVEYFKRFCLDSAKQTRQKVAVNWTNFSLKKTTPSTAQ

| Target | log2 fold change |
| --- | --- |
| CTNNB1 (UniProt P35222) | 0.032 (inactive) |
| DENND10 (UniProt Q8TCE6) | 0.035 (inactive) |
| EXOSC10 (UniProt Q01780) | -0.091 (inactive) |
| EXOC4 (UniProt Q96A65) | -0.013 (inactive) |
| DEGS1 (UniProt O15121) | 0.088 (inactive) |
| DDX27 (UniProt Q96GQ7) | -0.104 (inactive) |
| EDC4 (UniProt Q6P2E9) | -0.023 (inactive) |
| CTSV (UniProt O60911) | -0.049 (inactive) |
| CYB561A3 isoform 2 (UniProt Q8NBI2) | 0.019 (inactive) |
| DCP2 (UniProt Q8IU60) | -0.053 (inactive) |
| ERLIN2 (UniProt O94905) | -0.044 (inactive) |
| DPYSL2 (UniProt Q16555) | 0.127 (inactive) |
| ELAC1 (UniProt Q9H777) | 0.094 (inactive) |
| FAM50A (UniProt Q14320) | 0.11 (inactive) |
| FAM118A (UniProt Q9NWS6) | -0.138 (inactive) |
| DIP2A (UniProt Q14689) | 0.082 (inactive) |
| DNAJC24 (UniProt Q6P3W2) | 0.185 (inactive) |
| EZH2 isoform 2 (UniProt Q15910) | -0.043 (inactive) |
| DHRS13 (UniProt Q6UX07) | -0.03 (inactive) |
| FAM193B (UniProt Q96PV7) | -0.289 (inactive) |

| Target | log2 fold change |
| --- | --- |
| ECPAS (UniProt Q5VYK3) | -0.055 (inactive) |
| DMAC1 (UniProt Q96GE9) | -0.509 (active) |
| ELF1 (UniProt P32519) | 0.02 (inactive) |
| DNAH10 (UniProt Q8IVF4) | -0.067 (inactive) |
| DOCK8 (UniProt Q8NF50) | -0.241 (inactive) |
| ERCC6 (UniProt Q03468) | -0.006 (inactive) |
| ETNK1 (UniProt Q9HBU6) | -0.037 (inactive) |
| DYNC1I2 isoform 5 (UniProt Q13409) | 0.012 (inactive) |
| CUX1 isoform 3 (UniProt P39880) | 0.002 (inactive) |
| CWF19L2 (UniProt Q2TBE0) | -0.089 (inactive) |
| EIF2S3 (UniProt P41091) | -0.016 (inactive) |
| CUTA isoform 2 (UniProt O60888) | 0.202 (inactive) |
| EIF2AK1 (UniProt Q9BQI3) | 0.073 (inactive) |
| DNAH5 (UniProt Q8TE73) | 0.058 (inactive) |
| EPHX2 (UniProt P34913) | -0.009 (inactive) |
| EDEM2 (UniProt Q9BV94) | -0.23 (inactive) |
| ELOVL5 isoform 2 (UniProt Q9NYP7) | -0.037 (inactive) |
| DAXX (UniProt Q9UER7) | -0.001 (inactive) |
| CTSS (UniProt P25774) | 0.478 (active) |

The targets below were run with CN1CCN(c2nc(C3=C(c4c[nH]c5ccccc45)C(=O)NC3=O)c3ccccc3n2)CC1 [sotrastaurin] in the same assay as above.
Procedure, shortened: as §1

| Target | log2 fold change |
| --- | --- |
| CTNNB1 (UniProt P35222) | 1.08 (active) |
| DENND10 (UniProt Q8TCE6) | 0.015 (inactive) |
| EXOSC10 (UniProt Q01780) | 0.199 (inactive) |
| EXOC4 (UniProt Q96A65) | -0.224 (inactive) |
| DEGS1 (UniProt O15121) | -0.022 (inactive) |
| DDX27 (UniProt Q96GQ7) | -0.088 (inactive) |
| EDC4 (UniProt Q6P2E9) | -0.109 (inactive) |
| CTSV (UniProt O60911) | 0.195 (inactive) |
| CYB561A3 isoform 2 (UniProt Q8NBI2) | 0.001 (inactive) |
| DCP2 (UniProt Q8IU60) | -0.267 (inactive) |
| ERLIN2 (UniProt O94905) | -0.097 (inactive) |
| DPYSL2 (UniProt Q16555) | 0.062 (inactive) |
| ELAC1 (UniProt Q9H777) | 0.006 (inactive) |
| FAM50A (UniProt Q14320) | -0.119 (inactive) |
| FAM118A (UniProt Q9NWS6) | -0.135 (inactive) |
| DIP2A (UniProt Q14689) | 0.054 (inactive) |
| DNAJC24 (UniProt Q6P3W2) | -0.081 (inactive) |
| EZH2 isoform 2 (UniProt Q15910) | 0.001 (inactive) |
| DHRS13 (UniProt Q6UX07) | -0.17 (inactive) |
| FAM193B (UniProt Q96PV7) | 0.06 (inactive) |

| Target | log2 fold change |
| --- | --- |
| ECPAS (UniProt Q5VYK3) | -0.124 (inactive) |
| DMAC1 (UniProt Q96GE9) | 0 (inactive) |
| ELF1 (UniProt P32519) | -0.027 (inactive) |
| DNAH10 (UniProt Q8IVF4) | -0.06 (inactive) |
| DOCK8 (UniProt Q8NF50) | -0.398 (inactive) |
| ERCC6 (UniProt Q03468) | 0.169 (inactive) |
| ETNK1 (UniProt Q9HBU6) | -0.045 (inactive) |
| DYNC1I2 isoform 5 (UniProt Q13409) | 0.021 (inactive) |
| CUX1 isoform 3 (UniProt P39880) | -0.003 (inactive) |
| CWF19L2 (UniProt Q2TBE0) | -0.15 (inactive) |
| EIF2S3 (UniProt P41091) | 0 (inactive) |
| CUTA isoform 2 (UniProt O60888) | 0.097 (inactive) |
| EIF2AK1 (UniProt Q9BQI3) | 0.095 (inactive) |
| DNAH5 (UniProt Q8TE73) | 0.017 (inactive) |
| EPHX2 (UniProt P34913) | 0.172 (inactive) |
| EDEM2 (UniProt Q9BV94) | -0.05 (inactive) |
| ELOVL5 isoform 2 (UniProt Q9NYP7) | -0.084 (inactive) |
| DAXX (UniProt Q9UER7) | -0.078 (inactive) |
| CTSS (UniProt P25774) | 0.051 (inactive) |
